Screening results deposited in PubChem by The Scripps Research Institute Molecular Screening Center.
hgDAF-12 ag = activates the H. glycines DAF-12 receptor ligand-binding domain | HEK293 GAL4-hgDAF12 UAS-luciferase reporter, agonist luminescence; normalized to butyrate control | activation, % at 6.8 µM | 370,000 tested, 1.8% active | AID 687014;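 active = activation above a cutoff set at the mean of all screened compounds plus 3 SD, cut at about 10% in these data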
DAX1 inh-1 = DAX1 (NR0B1) inhibition, primary screen. 370,000 tested, 1.1% active. HEK293T StAR-luciferase reporter, SF-1/DAX-1 repression relief. inhibition, % at 6.8 µM;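 active = inhibition above the mean over all tested compounds plus 3 SD, cut at about 3.6% in these data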;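 also: higher inhibition means more luminescence from relief of DAX-1 repression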
DAX1 inh-2 = inhibitors of human orphan nuclear receptor DAX1 (NR0B1) | P51843 | HEK293 Gal4-DAX1 luciferase reporter, luminescence | inhibition, % at 6.75 µM | 340,000 tested, 0.99% active;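 active = inhibition above the mean over all tested compounds plus 3 SD, cut at about 4.2% in these data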;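 also: inhibition shows as a rise in luminescence from relieved DAX1 repression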
Target sequence (P51843 207-470 limits assumed): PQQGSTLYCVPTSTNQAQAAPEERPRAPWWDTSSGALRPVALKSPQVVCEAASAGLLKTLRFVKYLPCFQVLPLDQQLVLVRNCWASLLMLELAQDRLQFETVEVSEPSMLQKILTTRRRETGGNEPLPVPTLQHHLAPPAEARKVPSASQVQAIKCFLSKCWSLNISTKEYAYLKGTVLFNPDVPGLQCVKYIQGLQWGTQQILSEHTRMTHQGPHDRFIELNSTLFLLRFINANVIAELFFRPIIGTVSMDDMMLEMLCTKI
hcDAF12 agonist = activators of H. contortus DAF-12 nuclear receptor; HEK293 hcDAF-12 lit1-tk-luc reporter, luminescence; 0% DMSO, 100% Δ7-dafachronic acid; activation, % at 6.8 µM; 370,000 tested, 1.4% active;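 active = activation above the mean of all tested compounds plus 3 SD, cut at about 5.5% in these data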
ssDAF12 agonist = activates DAF-12 receptor from parasite S. stercoralis | HEK293 ssDAF-12/GRIP1 lit1-tk-luc reporter, luminescence; % of 3 µM dafachronic acid response | activation, % at 6.8 µM | 370,000 tested, 1% active | AID 652126;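 active = activation above the mean over all tested compounds plus 3 SD, cut at about 0.9% in these data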
Hits are given with their value; – = inactive; · = no result given. This is a sample that favours compounds with a hit; in the whole collection about 4.1% have one here.

SMILES	hgDAF-12 ag	DAX1 inh-1	DAX1 inh-2	hcDAF12 agonist	ssDAF12 agonist
CSc1ccc(OC2(C)CCN(Cc3ccc(C(C)C)cc3)C2)cc1 (centres undefined)	–	–	·	–	–
N#CCCN1CCN(S(=O)(=O)c2ccc(S(=O)(=O)NCc3ccccc3)cc2)CC1	–	–	5.4	–	–
CC1S/C(=N/N=C2CCC(C(C)(C)C)CC2)NC1=O (centres undefined)	12	–	–	–	–
NC(=O)C(=O)N/N=C/c1c[nH]c2ccc(Br)cc12	–	–	4.5	–	–
CC(=Nc1ccccc1O)c1sc2ccccc2c1O	12.7	–	–	–	–
COc1ccc(/C=C2\SC(=S)N(CCCC(=O)Nc3ccc(O)cc3)C2=O)cc1	–	–	–	–	–
CN(C)S(=O)(=O)c1ccc2c(c1)c(=O)c(C(=O)NCCCN1CCCCCC1)cn2C	–	–	5.2	–	–
CCN(CC)c1ccc(C=C2C(=O)OC(C)(C(C)(C)C)OC2=O)cc1 (centres undefined)	–	–	4.9	–	–
Cc1ccc(SCC(=O)NCCc2ccccc2)cc1	–	–	–	–	1.7
Cc1nn(-c2ccccc2)c(Cl)c1/C=N/NC(=O)c1ccco1	11.7	–	–	–	–
O=C(CSc1nnc(-c2cccs2)o1)Nc1cc(Cl)cc(Cl)c1	–	–	·	–	–
O=C(/C=C/c1ccccc1)Nc1cc(S(=O)(=O)N2CCOCC2)ccc1N1CCOCC1	–	–	4.5	–	–
C[C@H]1[C@@H](N(C)C)CC[C@@]23CCCN2C(=O)CCC[C@@H]13	–	·	·	–	–
COCc1cc(C)n(CC(=O)N/N=C/c2ccc(-c3ccc(Cl)c(C(=O)O)c3)o2)c(=O)c1C#N	–	–	–	–	0.9
COC(=O)c1c(-c2ccccc2)c[nH]c1C	–	–	4.8	–	–
COc1ccccc1OCCSc1nc2ccccc2n1CC(O)CO (centres undefined)	–	–	4.7	–	–
O=C(COc1ccc(Cl)cc1Cl)Nc1cccc(-c2ccc(N3CCOCC3)nn2)c1	–	–	–	–	–
Cc1ccc(/C=N/Nc2nc(C(C)(C)C)cs2)o1	–	–	–	–	–
CCC(c1nnnn1-c1ccc2c(c1)OCCO2)N1CCN(c2cc(C)ccc2C)CC1 (centres undefined)	–	–	·	–	–
O=C(/C=C/c1ccco1)Nc1sc2c(c1C(=O)O)CCC2	–	–	–	–	–
COc1ccc(O)c(C(=O)c2cnc3nc4ccccc4n3c2)c1	–	–	–	6.1	–
O=C(Nc1nc2cc3c(cc2s1)OCO3)C1CC1	–	–	–	–	–
Cc1ccc(NC(=O)COC(=O)C2=COCCO2)cc1	–	–	–	–	–
O=C(CCNS(=O)(=O)c1ccc(OC(F)(F)F)cc1)NCCc1c[nH]c2ccccc12	–	–	–	–	–
CCOC(=O)/C=C(\C)N1N=C(c2ccccc2)CC1c1ccccc1 (centres undefined)	–	–	–	6.7	–
SMILES	hgDAF-12 ag	DAX1 inh-1	DAX1 inh-2	hcDAF12 agonist	ssDAF12 agonist
COc1ccc(N2C(=O)C3CC(C)=C(C)CC3C2=O)c(OC)c1 (centres undefined)	–	–	–	–	–
CCCCn1c(N)c(N(CCOC)C(=O)c2cc(-c3ccccc3)nc3ccccc23)c(=O)[nH]c1=O	–	–	7.0	–	–
C[C@H]1[C@@H]2C[C@@]3(O[C@H](c4ccc(C(F)(F)F)cc4)N=C3C[C@@H]1c1ccccc1)N(Cc1ccncc1)C2=O	–	–	·	–	–
Cc1nn(-c2ccccc2)c(Cl)c1/C=N/NC(=O)c1ccc(CNc2ccccc2)o1	–	–	–	–	–
c1ccc(Cn2ccc(-c3cnc(-c4ccccc4)s3)n2)cc1	12	–	–	–	–
N#Cc1ccc(S(=O)(=O)N2CCCc3nc(-c4ccc(F)cc4)ccc32)cc1	–	–	·	–	1.7
CC(=O)c1ccc(-c2nnc(CCC(=O)N(C)Cc3cccc4cnccc34)o2)s1	–	–	–	–	–
Cc1ccccc1C(=O)NC1CCN(Cc2ccccc2)CC1	–	–	–	–	1.4
O=C1CNC(=O)/C(=C/c2ccco2)N1	–	–	4.4	–	–
C=CCN1C(=O)c2n[nH]c(C(C)C)c2C1c1ccccc1 (centres undefined)	–	–	·	–	–
O=C1/C(=C/c2ccco2)CCc2ccccc21	–	–	–	6.2	–
CCc1nc2c(OCc3ccc(Cl)cc3)cccn2c1N(C=O)Cc1ccc(OC)cc1	–	–	·	–	–
Cc1cc(NS(=O)(=O)c2ccc(NC(=O)CSc3nnc(-c4ccccn4)n3Cc3ccco3)cc2)nc(C)n1	–	–	·	–	–
CCCn1c(SCC(=O)NC2CCC(C)CC2)n[nH]c1=O (centres undefined)	–	–	–	–	–
CCN(CC)c1ccc(/C=C(\C#N)c2ccccn2)cc1	·	·	–	·	·
O=P(OCC1CCCO1)(OCC1CCCO1)OCC1CCCO1 (centres undefined)	–	–	–	–	–
CCOC(=O)C1(Cc2ccccc2)CCN(Cc2ccccc2[N+](=O)[O-])CC1	–	–	·	–	–
O=C(Nc1ccc(Cl)c(Cl)c1)Nc1ccccn1	–	–	–	–	–
CC1(C(=O)NS(=O)(=O)Cc2cccc(Cl)c2)CCN1C(=O)CCc1cccs1 (centres undefined)	–	–	·	–	–
O=C(COC(=O)C1CCN(/C=C/C(=O)C(F)(F)F)CC1)Nc1cccc(F)c1	–	–	–	6.0	–
Cc1ccc(S(=O)(=O)NC(C(=O)OCC(=O)NC2CCS(=O)(=O)C2)C(C)C)cc1 (centres undefined)	–	–	–	–	–
CNC(=S)Nc1cccc(C(=O)O)c1	–	–	–	–	1.4
Oc1ccc(/C=N/Nc2nccnc2Cl)cc1	12	–	–	–	–
Cc1cc(Nc2cnc3ccccc3n2)n(-c2ccccc2)n1	–	–	–	–	1.9
c1ccc(-c2noc(-c3ccccc3-c3ccccc3)n2)cc1	–	–	–	–	–
SMILES	hgDAF-12 ag	DAX1 inh-1	DAX1 inh-2	hcDAF12 agonist	ssDAF12 agonist
CCN(CC)C(=O)C1CCCN(C(=O)c2ccc3nc(-c4cccc(OC)c4)oc3c2)C1 (centres undefined)	–	–	–	–	–
CC(=O)Nc1ccc(S(=O)(=O)C(C#N)c2nc3ccccc3nc2NCCCO)cc1 (centres undefined)	–	–	5.3	–	–
Cc1ccc(C)c(N(CC(=O)Nc2ccc(-c3nc4ccc(C)cc4s3)cc2)S(C)(=O)=O)c1	–	–	–	–	1.6
COc1ccccc1Nc1nc(-c2cccnc2)cs1	11.7	–	–	–	1.2
Cc1ccc2oc(-c3cccc(NC(=O)/C=C/c4cccc([N+](=O)[O-])c4)c3C)nc2c1	–	–	–	6.2	–
Cc1ccc(-c2nnc(CCC(=O)N(C)Cc3nccs3)o2)s1	–	–	–	–	1.9
CCCSc1nnc(NC(=O)c2ccco2)s1	–	–	6.1	–	–
Cc1cccc(C)c1NC(=O)CN1CCN(c2ccc(C(F)(F)F)cn2)CC1	–	–	·	–	–
CC(C)(C)c1ccc(C(=O)NC(=S)N2CCCC2)cc1	–	–	–	–	1.8
COC(=O)[C@H]1C[C@@]2(O)CN(S(=O)(=O)c3ccc(C)cc3)C[C@@]2(OC(=O)NCc2ccccc2F)C[C@H]1C(=O)OC	–	–	–	–	–
